The source of these data is PubChem BioAssay (EPA / NIEHS).

Each structure is given as a SMILES string. More than one record can exist for a structure, and the calls need not agree. Calls of active or inactive are those of the source. How the source made its calls: active means hit-call score of the fitted dose curve at least 0.9, where 1 is the maximum; inactive means score below 0.9.

This test is described as follows: CEETOX_H295R_OHPROG: CeeTox H295R High-throughput Steroidogenesis Assay for OH-Progesterone (OHPROG) (AID 2283435). Conditions: actives raise or lower the signal. Here is the method:
CEETOX_H295R is a cell-based, multiplexed-readout assay that uses H295R, a human adrenal gland cell line, with measurements taken at 48 hours after chemical dosing in a 96-well plate.CEETOX_H295R_OHPROG is one of 23 assay component(s) measured or calculated from the CEETOX_H295R assay. It is designed to make measurements of hormone induction, a form of inducible reporter, as detected with absorbance signals by HPLC-MS-MS technology.Data from the assay component CEETOX_H295R_OHPROG was analyzed into 1 assay endpoint. This assay endpoint, CEETOX_H295R_OHPROG, was analyzed with bidirectional fitting relative to DMSO as the negative control and baseline of activity. Using a type of inducible reporter, gain or loss-of-signal activity using HPLC-MS-MS was used to understand synthesis of 17alpha-hydroxyprogesterone in H295R cell line at 48hr of chemical exposure. To generalize the intended target to other relatable targets, this assay endpoint is annotated to the steroid hormone intended target family, where the subfamily is progestagens.
Cell culture and media preparation procedures were conducted in accordance with OECD Test No. 456 guidelines, with minor modifications. H295R cells (ATCC CRL-2128) were expanded for 5 passages and frozen in batches in liquid nitrogen. Prior to the steroidogenesis assay, H295R cells were thawed and passed at least 4 times. The maximum passage was 10. Cells were maintained in a 1:1 mixture of DMEM/F12 supplemented with 5ml/L ITS+ Premix (BD Bioscience) and 12.5 ml/L Nu-Serum (BD Bioscience). After seeding cells into 96-well plates at 50-60% confluency, cells were allowed to adhere overnight. Prior to chemical testing, culture medium was replaced with 175 uL medium containing 10 uM forskolin to stimulate steroidogenesis for 48 hours. Following prestimulation, forskolin medium was replaced with medium containing test chemical solubilized in DMSO (ensuring a final concentration of 0.1% DMSO). Test chemicals were incubated for 48 hours, then the medium was removed and split into 2 vials containing approximately 75uL each, and stored at -80 C prior to hormone analysis. For steroid quantification, media samples were shipped to OpAns, LLC (Durham, NC) on dry ice, and samples were thawed to room temperature prior to liquid-liquid extraction. Steroid hormones were extracted from media samples using methyl tertbutyl ether (MTBE). An extra derivatization with dansyl chloride was included for estrogen (estrone and estradiol) detection only. Steroid hormones were separated by HPLC, eluted using a reverse phase C18 gradient with electrospray positive ionization, followed by quantification by tandem mass spectrometry (MS/MS). Data were acquired on a MassHunter Workstation Acquisition version B03.01 (Agilent Technologies, Inc.) and processed using MassHunter Quantitative Analysis for QQQ. Accuracy was determined for each hormone analyte from 3 standards to determine upper and lower limits of quantification (ULOQ and LLOQ, respectively) using a 7-point standard curve. Precision and accuracy of the extraction and quantification methods were calculated as the percent relative standard deviation (%RSD) of the spiked standards and percent spiked standard recovered, respectively. […] Test medium was removed following chemical exposure, and cell viability was evaluated in the same wells by MTT. MTT procedures were as follows: after removal of test medium, 500 uL of 0.5 mg/ml of 3-[4,5-dimethylthiazol-2-y]2,5-diphenyltetrazoliumbromide solution was added to the cells. Following a 4-hour incubation at 37 C and 5% CO2 to allow formazan-crystal formation, the MTT solution was removed and blue formazan salt crystals were solubilized using 500uL anhydrous isopropanol with shaking for 20 minutes. Absorbance was read at 570 and 650nm using a Packard Fusion microplate reader. Background correction of absorbance units was used to determine percent change relative to controls. […]
In general, AC50 refers to the concentration giving half of the maximal activity seen. For `COc1cc(-c2ccc(N)c(OC)c2)ccc1N`, the compound was called inactive and the AC50 is 1.9 µM (active).
On to `O=C(Cc1ccccc1)c1ccccc1`, for which the concentration at half-maximal activity (AC50) is 43.6 µM (active).
In the case of `CN(CCCC(=O)c1cccnc1)N=O`, the outcome was inactive.
Turning to `NNC(=S)NN`, the AC50 is 50 µM (active).
As to `CC12CC1(C)C(=O)N(c1cc(Cl)cc(Cl)c1)C2=O` (stereo not drawn), the AC50 is 20.9 µM (active).
For `CC(C)OC(=O)Nc1ccccc1`, the outcome was inactive.
`Oc1ccc(-c2ccccc2)cc1`: the AC50 was 13.1 µM (active).
Consider `CC1(C)CCC(Cc2ccc(Cl)cc2)C1(O)Cn1cncn1` (stereo not drawn), for which the concentration at half-maximal activity (AC50) is 0.0959 µM (active).
Same read-out and setting: the value for `O=C(Nc1ccc2[nH]ccc2c1)c1cc2cc(F)ccc2n1Cc1cccc(F)c1` was 0.124 µM (active).
Consider `CCOP(=S)(OCC)SCCS(=O)(=O)CC`, for which the AC50 is 14.9 µM (active).
Take `Nc1ccc(-c2ccc(N)c(Cl)c2)cc1Cl`: the call was inactive.
Consider `C[C@]12CCC(=O)C[C@@H]1CC[C@@H]1[C@@H]2CC[C@]2(C)[C@@H](O)CC[C@@H]12`, for which the result was inactive.
Still for that read-out and setting: the entry for `COP(=O)(OC)O/C(=C\Cl)c1cc(Cl)c(Cl)cc1Cl` is “inactive”; for `C[C@@H]1C[C@@H]([C@H](O)CC2CC(=O)NC(=O)C2)C(=O)[C@@H](C)C1` it is “inactive”; for `C(=NC1CCCCC1)=NC1CCCCC1` it is “inactive”.
On to `CCCCCCCCC(=O)NCc1ccc(O)c(OC)c1`, for which the compound was classed as inactive.
As for `C=CC(=O)N(C)C`, the compound was called inactive.
In the case of `C[C@]12CC[C@H](O)CC1=CC[C@@H]1[C@@H]2CC[C@]2(C)C(=O)CC[C@@H]12`, the AC50 was 1.13 µM (active).
Still for that read-out and setting: the figure for `Fc1ccc(C2(Cn3cncn3)OC2c2ccccc2Cl)cc1` (stereo not drawn) is 2.06 µM (active).
On to `CCOP(=S)(OCC)SCSP(=S)(OCC)OCC`, for which the AC50 was 1.73 µM (active).
Take `C1CCC(NC2CCCCC2)CC1`: the compound was classed as inactive.
On to `CCOP(=S)(OCC)Oc1nc(Cl)c(Cl)cc1Cl`, for which the outcome was inactive.
